Results taken from the supplement of paper PMC3334620.
In all, about 33,000 sequences were measured (“E-score (-0.5 to 0.5)”: median about -0.012, highest 2% from about 0.27 on). The list comes from a sample in which the highest values are over-represented; it also holds similar and randomly drawn sequences.

These sequences were tested against T1, Vhr1 (UniProt P40522) (assay: PBM E-score (8-mer binding enrichment) (E-score (-0.5 to 0.5)); higher = stronger / more preferred TF binding). Details: protein concentration: 200 nM; construct: GST-full length.
T1 sequence: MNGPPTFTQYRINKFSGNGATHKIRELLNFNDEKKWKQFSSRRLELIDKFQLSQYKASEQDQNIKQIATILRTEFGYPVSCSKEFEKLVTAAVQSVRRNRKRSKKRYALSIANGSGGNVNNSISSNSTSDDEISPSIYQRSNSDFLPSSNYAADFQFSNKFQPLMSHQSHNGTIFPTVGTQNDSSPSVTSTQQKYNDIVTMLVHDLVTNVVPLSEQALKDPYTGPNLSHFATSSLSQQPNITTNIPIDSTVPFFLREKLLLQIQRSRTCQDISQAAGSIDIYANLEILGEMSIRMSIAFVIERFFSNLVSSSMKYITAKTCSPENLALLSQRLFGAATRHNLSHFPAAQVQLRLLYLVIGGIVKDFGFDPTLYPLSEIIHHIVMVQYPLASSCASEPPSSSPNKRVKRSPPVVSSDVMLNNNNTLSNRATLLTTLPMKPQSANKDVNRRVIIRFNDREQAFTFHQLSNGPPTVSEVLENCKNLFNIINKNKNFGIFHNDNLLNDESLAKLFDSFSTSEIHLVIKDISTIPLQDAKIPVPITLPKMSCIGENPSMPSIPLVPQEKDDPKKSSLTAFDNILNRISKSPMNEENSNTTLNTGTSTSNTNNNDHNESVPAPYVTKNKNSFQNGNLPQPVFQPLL
Procedure, shortened: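 Using PURExpress in vitro transcription/translation, GST-tagged yeast transcription factors were made in full-length or DNA-binding-domain form. These were applied at about 100-200 nM to double-stranded universal all-10-mer Agilent arrays, and bound protein was detected with fluorescent anti-GST. Scans were normalised with masliner before the Universal PBM Analysis Suite assigned E-scores to ungapped eight-base words pooled with their reverse complements.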

Row | Sequence | PBM E-score
1 | CTTAAGCC | -0.234
2 | GGCGGGGA | 0.409
3 | GACTATAC | 0.322
4 | ACGGAGTC | 0.408
5 | AGAGTCTG | -0.106
6 | CGTGAGTC | 0.428
7 | GAGGTTGA | -0.131
8 | CCATTAGC | -0.0966
9 | ACCTTGCG | -0.0156
10 | CCCATGAC | 0.332
11 | AAGACTAA | 0.116
12 | CAACCATC | 0.0512
13 | ACTCAGTC | 0.314
14 | CAGTCATC | 0.419
15 | GCTGATGA | 0.185
16 | CCTCACCA | -0.00516
17 | GAAGATAC | 0.00993
18 | CAGTACCC | 0.103
19 | CACCCACG | 0.249
20 | ACTGAGCC | 0.219
21 | GGGACACA | 0.297
22 | ATTAGTTA | 0.143
23 | AGAGTCGC | 0.338
24 | GACATGAC | 0.202
25 | CCTGACTA | 0.391

Row | Sequence | PBM E-score
26 | AGACATGG | 0.192
27 | ATAGGGGC | -0.0513
28 | AACACAGC | 0.229
29 | CAGAGTGA | 0.0508
30 | CGGAACCA | 0.343
31 | CCTCATCG | 0.0284
32 | ATCTCCAT | 0.0116
33 | AACGGTTG | 0.038
34 | AATTAATA | 0.102
35 | GAGTCGCA | 0.391
36 | CGGAATAA | -0.0766
37 | CTACTCCA | -0.0498
38 | AAGTAGAC | -0.0556
39 | ATAATCAC | 0.308
40 | GCAGCTTA | -0.0202
41 | GTCAGGTA | 0.126
42 | AGAGCACG | 0.00968
43 | ATCTCAGA | 0.00554
44 | ACTATCAA | 0.112
45 | AAATCATG | 0.29
46 | CCACGTCA | -0.165
47 | TTAGTCAA | 0.168
48 | AGTGACGA | 0.139
49 | AAGGCTCC | -0.172
50 | ATCACCCC | 0.199

Row | Sequence | PBM E-score
51 | AGCGCGCG | 0.0844
52 | ACGAAGCA | 0.00046
53 | CCGACTTA | -0.0517
54 | AAGGGCTC | -0.218
55 | CCACGAAC | 0.101
56 | ACTGTAGA | 0.0811
57 | GTTCACTA | -0.133
58 | AGTCTACC | -0.0695
59 | CTTTAGAA | -0.238
60 | GTGGGTCA | 0.365
61 | CCAGCTGC | -0.105
62 | CATCATGA | 0.276
63 | AGAACCAA | -0.0911
64 | AATCAAGT | 0.174
65 | CATTCGCC | 0.00808
66 | ACCCGCCG | 0.197
67 | CTGAATTA | -0.00808
68 | CGGATTCA | 0.0469
69 | CCAAAAGA | -0.201
70 | ATGGTTCC | 0.318
71 | TACTCCGA | 0.174
72 | GGCTGGTA | 0.0349
73 | AGCTTGTA | -0.0135
74 | GGTACTCA | 0.281
75 | ATGATTGC | 0.345

Row | Sequence | PBM E-score
76 | TATTCAGA | 0.178
77 | CCCGGACG | -0.133
78 | GGTGAGTA | 0.282
79 | ACTCCACG | -0.104
80 | AGTCATTA | 0.368
81 | AGGGGCGA | 0.113
82 | GATTGACA | 0.0916
83 | ACAATCGT | 0.0768
84 | TCGAGCCA | -0.0584
85 | ATACTGCA | 0.234
86 | AATCATGC | 0.304
87 | GCCCACAC | 0.069
88 | CCATCATA | 0.0955
89 | GTGGGACA | 0.0875
90 | CAGAGTCC | 0.0441
91 | CGTCGGCA | 0.044
92 | AGAGTATC | -0.0198
93 | ATCATGAC | 0.335
94 | AAGAGTCG | 0.281
95 | ACACGGAG | -0.0139
96 | AGCGCATA | -0.0303
97 | AGCTGCCT | -0.219
98 | AGGATCCA | 0.0343
99 | CCCAGGCA | 0.0398
100 | CACGACTG | 0.178

Row | Sequence | PBM E-score
101 | GGAGAAAA | -0.292
102 | CTGGAGAC | 0.0265
103 | ATCCAGGG | -0.0888
104 | CCTCACCG | 0.113
105 | CACTCGTA | -0.0431
106 | ACTGATTG | -0.00926
107 | GCCGCCCC | 0.0606
108 | AGGATGAG | 0.225
109 | GGGACACC | -0.0207
110 | ACATGACA | 0.206
111 | ATATATAC | 0.285
112 | CCGCAGTC | 0.274
113 | AGCGACTG | 0.194
114 | ATAGCATG | -0.034
115 | CCGAGTCC | 0.144
116 | AAGAGTCT | 0.00073
117 | CTGGGCTC | -0.135
118 | AAGACCGG | -0.166
119 | CCGACTAC | 0.269
120 | GTATTGGA | -0.184
121 | GCTAGTTA | 0.00532
122 | CCTGAGCC | 0.115
123 | CAGTACCG | 0.0537
124 | CTGGAGTA | -0.0097
125 | AGGAGGGG | 0.284

Row | Sequence | PBM E-score
126 | CAGAACAG | 0.066
127 | AACTCCGA | 0.115
128 | AGATCTGC | -0.0821
129 | TTGGTAAA | -0.12
130 | CGGAGTGC | 0.139
131 | AATCACAC | 0.316
132 | GGAACCAA | 0.171
133 | CCTAGTCC | -0.0886
134 | CTCATCAG | 0.312
135 | CGGCAGCA | -0.0628
136 | AGATCACC | -0.0605
137 | CAGTCAAA | -0.0678
138 | GTGTGTGA | 0.298
139 | AGTTACTC | 0.0219
140 | ATAGCAAG | 0.161
141 | ATGATGAG | 0.196
142 | ACTTTTAT | -0.304
143 | GGTGATGA | 0.233
144 | CATAGTCC | 0.115
145 | TGCGCGCA | 0.29
146 | CAACCGCC | -0.102
147 | ATCAGACC | 0.0881
148 | ACTGTTGG | 0.034
149 | AACGACGC | -0.0318
150 | TGCCACAA | 0.0692

Row | Sequence | PBM E-score
151 | CATCATAG | 0.266
152 | GAGGGCTA | -0.228
153 | GATTGGGC | -0.102
154 | ACGACTGA | 0.123
155 | GCACCCAA | -0.0528
156 | CATCATAC | 0.216
157 | CGCGACTA | 0.391
158 | CTTCATGA | 0.145
159 | GTCACCCA | 0.311
160 | GCACTACC | -0.0106
161 | CGTGAGTA | 0.21
162 | ATTAGTCA | 0.381
163 | GGTCACGA | 0.09
164 | AATAGGCA | 0.0547
165 | GAGGTGTA | -0.038
166 | ATAATATG | 0.206
167 | AACCTCAG | -0.103
168 | CCATTCGC | 0.109
169 | TAGTCATA | 0.356
170 | ACTATGAG | 0.181
171 | CCACACAG | 0.165
172 | GACTCAGA | 0.308
